Laboratory results from PubChem BioAssay (NCI).
Compounds without any hit were thinned out: in the full panel of roughly 79,000, 15% have a hit. Values without a mark were called inactive. Activity calls are given as the source filed them. Rule as the data show it: active = growth inhibition above about 70%; inactive = the rest.

Assays:
[1] = NCI Yeast Anticancer Drug Screen. Data for the rad50 strain (AID 155);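 also: 0% = growth of vehicle-only cultures of the same strain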; conditions: S. cerevisiae rad50 strain growth inhibition; at 50.0 µM; hits give high values
Summary of the method: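 Compounds were tested on a yeast strain with an engineered DNA damage repair alteration; the reported value is growth inhibition normalised to vehicle treatment.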

[2] = NCI Yeast Anticancer Drug Screen. Data for the mec2-1 strain (AID 157); conditions: S. cerevisiae mec2-1 strain, at 50.0 µM, hits give high values
Summary of the method: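 Vehicle-treated cultures served as reference for growth inhibition of compound-exposed mec2-1 yeast.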

[3] = NCI Yeast Anticancer Drug Screen. Data for the sgs1 mgt1 strain (AID 161);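 also: 0% = growth of cultures given vehicle only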; conditions: S. cerevisiae sgs1 mgt1 strain, at 50.0 µM, hits give high values
Summary of the method: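 Mutant yeast exposed to compound; growth scored against vehicle-only wells.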

[4] = NCI Yeast Anticancer Drug Screen. Data for the cln2 rad14 strain (AID 165);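 also: 0% = growth equal to vehicle treated cultures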; conditions: S. cerevisiae cln2 rad14 strain, at 50.0 µM, hits give high values
Summary of the method: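 Each compound was tested on cln2 rad14 yeast. Inhibition of growth was calculated against vehicle-exposed controls.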

[5] = NCI Yeast Anticancer Drug Screen. Data for the bub3 strain (AID 167); conditions: S. cerevisiae bub3 mutant strain, at 50.0 µM, hits give high values
Summary of the method: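 Growth of a checkpoint-deficient yeast mutant is measured after compound exposure. Values represent inhibition relative to vehicle.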

[6] = NCI Yeast Anticancer Drug Screen. Data for the mlh1 rad18 strain (AID 175); conditions: S. cerevisiae mlh1 rad18 strain growth inhibition; at 50.0 µM; hits give high values
Summary of the method: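 Vehicle-treated cultures served as the reference for growth inhibition in a yeast strain carrying DNA damage repair alterations exposed to each compound.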

Compound	growth inhibition [1]	growth inhibition [2]	growth inhibition [3]	growth inhibition [4]	growth inhibition [5]	growth inhibition [6]
CCOC(=O)C12CCC(C(=O)OCC)(CC13OCCO3)C1(C2)OCCO1	11.1%	9.95%	10%	5.55%	7.35%	15.9%
O=C(NCCc1[nH]nc2c1C(=O)C=C(Nc1ccccc1)C2=O)OCc1ccccc1	-29.7%	-15.8%	-32.4%	-21.9%	-29.1%	-52.8%
CCCCCCCCCCCCN=Cc1cc(Cc2ccc(O)c(C=NCCCCCCCCCCCC)c2)ccc1O	85.7% (active)	80.4% (active)	91.3% (active)	84.2% (active)	83.7% (active)	96% (active)
Cc1n[nH]c(=O)n1N1C(=O)c2ccccc2C1=O	-1.25%	-10.1%	-25.7%	-3.45%	-19.6%	-26.6%
CCc1ccc(O)cc1	-3.4%	-25.9%	13.3%	5.85%	-11.9%	6.3%
NCc1c(Cl)c(Cl)c(Cl)c(CN)c1Cl	21.3%	-14.2%	14.1%	11.9%	17.8%	19.5%
NNC(=O)c1ccccc1F	-19.6%	-19.4%	-16.3%	-4.7%	-10.2%	-19.2%
O=S1OC(c2ccccc2)(c2ccccc2)C(c2ccccc2)(c2ccccc2)O1	-29.9%	-16.6%	2.2%	11.6%	-13.2%	-17.4%
CCOC(=O)c1nc2c(Cl)c3ncccc3cc2[nH]c1=O	20.6%	11.1%	20.8%	-9.7%	16.1%	20.4%
CCOc1ccc2ccccc2c1N	44%	15.4%	24.3%	4.8%	51.7%	46.7%
COC(=O)CCC1CCC(CC2CCC(CCC(=O)OC)CC2)CC1 (stereo unspecified)	-20.1%	-6.95%	-6.65%	-26%	-9.7%	-4.25%
Cc1ccc(C(CCCl)OC(C)C)cc1 (stereo unspecified)	7%	7.35%	22%	25.2%	22.6%	17.8%
c1coc(CNc2ncnc3nccnc23)c1	-16.9%	-4.35%	-15.6%	-20.2%	-32.5%	-4.45%
O=C(O)C1C=CCN1 (stereo unspecified)	0.8%	1.2%	0.15%	-6.55%	-18.6%	-3.5%
Nc1ccn([C@H]2CO[C@@H](CO)O2)c(=O)n1	-53%	-46.4%	-18.7%	0.75%	-14.7%	-22.2%
O=C(Nc1nc2ccccc2[nH]1)C(F)(F)F	-6.8%	-13.4%	-3.85%	5.55%	-2.55%	20%
C[N+]1(CC(O)C[N+]2(C)CCCCCC2)CCCCCC1	11.3%	14.1%	-7.65%	-6.2%	-2.9%	32.8%
Cn1c(=O)c2c(ncn2CCCCn2ccnc2[N+](=O)[O-])n(C)c1=O	-30.1%	-3.95%	-14.9%	7.3%	-1.25%	-5.35%
COC(=O)NS(=O)(=O)CC(=O)c1ccccc1	10.2%	-0.3%	-1.55%	8.9%	1.3%	9.9%
O=C(Nc1ccc(Br)cc1)Oc1ccc(Cl)cc1C(=O)c1ccccc1	38%	8.5%	19.1%	29.5%	41.8%	20.5%
Cc1cc(-n2nnc3ccccc3c2=O)on1	-21.2%	-30.7%	-17.1%	-9.5%	-26%	2.5%
